# Assay results: PubChem BioAssay (Tox21)
# Several values for one entry are separate records, joined by “and”; a condition that tells them apart may be missing. Equal entries are not always repeated. Inconclusive results are not listed. Entries that show only a call come without a potency. More than one record can exist for a structure, and the calls need not agree. Activity calls are given as the source filed them. Calls follow the shape of the dose curve; as a rule, active = well fitted cell-killing curve with a large enough effect in the repeat runs; inconclusive = weak or mixed curves, or effect the other way; inactive = flat fitted curve, though single readings scatter.
# Assay: qHTS RealTime-Glo MT Cell Viability Assay in HEK293 cells - 32 hour (AID 1224868); also: nearly all actives have a fitted effect of over 50% in size
# Conditions: RealTime-Glo luminescence; series mostly up to 76.8 µM
# From the text: National Center for Advancing Translational Sciences [NCATS]
# NIH Chemical Genomics Center [NCGC]
# U.S. Environmental Protection Agency [EPA]
# National Institutes of Environmental Health Sciences [NIEHS]
# National Toxicology Program [NTP]
# U.S. Food and Drug Administration [FDA]
# Measure of cell viability is critical in the cell-base assay. Analysis of cell viability is necessary for the characterization of cell responses to cytotoxic drugs and environmental stress. A RealTime-Glo MT Cell Viability Assay to monitor cell viability in real time of continues cell culture during 40 hours of compound treatment was used to screen Tox21 10K library compounds in Hek293 cells. The RealTime-Glo MT Cell Viability Assay is a nonlytic, homogeneous, bioluminescent method to measure cell viability in real time using a simple, plate-based method. The assay involves adding NanoLuc luciferase and a cell-permeant prosubstrate to cells in culture. Viable cells reduce the proprietary prosubstrate to generate a substrate for NanoLuc luciferase. This substrate diffuses from cells into the surrounding culture medium, where it is rapidly used by the NanoLuc Enzyme to produce a luminescent signal. The signal correlates with the number of viable cells, making the assay well suited for cytotoxicity studies.
# Tox21 Assay Protocol Summary:
# The mixture of Hek293 cell suspension and reagents were dispensed at 600cells/6 ul/well in 1536-well tissue culture treated black solid bottom plates using a Multidrop dispenser. After the assay plates were incubated at a 37 C/5% CO2 incubator for 5 hours, 23 nL of compounds dissolved in DMSO, positive and negative controls was transferred to the assay plate by a pintool work station. The plates were incubated at 37 C for 40 hours. The luminescence intensity were measured at 0h, 8h, 16h, 24h, 32h and 40h time points using ViewLux plate reader during compound treatment.
# Potency is read from the fitted curve at half-maximal effect.
row,Compound,Potency
1,CCCCCCC#N,inactive
2,C=CCN1CC[C@]23c4c5ccc(O)c4O[C@H]2C(=O)CC[C@@]3(O)[C@H]1C5,inactive
3,ClCC(Br)CBr (stereo not given),inactive
4,CCn1cc[n+](C)c1,inactive and 1.75 µM (active)
5,CCOP(=S)(OCC)SCSCC,inactive
6,C=COC(C)=O,inactive
7,CCOP(=S)(OCC)Oc1cc(Cl)c(Br)cc1Cl,inactive
8,NNC(=O)c1cccnc1,inactive
9,CCC(C)(NC(=O)c1cc(Cl)c(C)c(Cl)c1)C(=O)CCl (stereo not given),19.6 µM (active)
10,CC(Cl)Cl,inactive
11,CCCC(=O)Cl,inactive
12,CCCCCC[N+](=O)[O-],inactive
13,COC(C)(C)CCC[C@H](C)C/C=C/C(C)=C/C(=O)OC(C)C,inactive
14,CC(C)(CCl)C(=O)Cl,inactive
15,c1ccc(C2CC2)c(OCC2=NCCN2)c1,inactive
16,CCCC(Cn1cncn1)c1ccc(Cl)cc1Cl (stereo not given),21.9 µM (active)
17,O=S1(=O)OC(c2cc(Br)c(O)c(Br)c2)(c2cc(Br)c(O)c(Br)c2)c2ccccc21,inactive
18,COC(=O)c1cncn1C(C)c1ccccc1 (stereo not given),inactive
19,Cl/C=C\Cl,inactive
20,OCCCBr,inactive

row,Compound,Potency
1,C[N+](C)(C)CCCl,inactive
2,CC(Cl)C(C)Cl (stereo not given),inactive
3,O=Cc1ccc2c(c1)OCO2,inactive
4,c1ccc(CN2CCNCC2)cc1,inactive
5,Clc1cccc(SC2CCNCC2)n1,inactive
6,CCOP(=S)(OCC)Oc1nc(Cl)c(Cl)cc1Cl,21.9 µM (active) and inactive
7,CCOC(=O)COc1cc(-c2nn(C)c(OC(F)F)c2Cl)c(F)cc1Cl,inactive
8,CC(C)(OO)c1ccccc1,inactive
9,CCOc1nc(F)cc2nc(S(=O)(=O)Nc3c(Cl)cccc3Cl)nn12,inactive
10,N#Cc1ccc(Cl)cc1,inactive
11,CC(C)(C)C(O)C(Oc1ccc(Cl)cc1)n1cncn1 (stereo not given),12.3 µM (active)
12,COC(N)=O,inactive
13,C=CC(=O)OC(C)(C)C,inactive
14,NCCCNCCCN,inactive
15,N#CCc1ccccc1,inactive
16,CN(N=O)c1ccc([N+](=O)[O-])cc1,inactive
17,CCCCCCCCOC(=O)c1ccc(C(=O)OCCCCCCCC)c(C(=O)OCCCCCCCC)c1,inactive
18,O=C(CBr)OCc1ccccc1,inactive
19,COP(=S)(OC)Oc1ccc([N+](=O)[O-])cc1Cl,inactive
20,CCCN(CCCl)c1c([N+](=O)[O-])cc(C(F)(F)F)cc1[N+](=O)[O-],inactive
